Among the data in PubChem BioAssay (NCATS) are Potency values, retold here.

Records with an inconclusive call do not appear. Active and inactive are the calls of the source. Unless noted, calls follow the shape of the dose curve; as a rule, active = well fitted curve in the direction sought with a large enough effect; inconclusive = small, poorly fitted or top-dose-only effect, or another doubt; inactive = no such curve, though single readings can be large; an effect the other way counts as inactive or inconclusive.

In assay [1] the target is Cytochrome P450 2C9 (Homo sapiens) (UniProt P11712). Description: Cytochrome P450 family 2 subfamily C member 9 (CYP2C9) small molecule antagonists: luciferase biochemical (cell-free) qHTS assay (AID 1645842; active = well fitted curve in the direction sought with a large enough effect in the repeat runs; an effect the other way counts as inactive or inconclusive; also: nearly all actives have a fitted effect of over 55% in size; also: potency is read from the fitted curve at half-maximal effect). The procedure, abridged: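 Luminescence, after 20 min with luciferin detection reagent, reflected CYP2C9 turnover during a 1 h NADPH-driven reaction at 37C. Enzyme-substrate mix contained 0.4% bovine serum albumin and was preincubated with compound 10 min at room temperature.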
Chain of Cytochrome P450 2C9 (Homo sapiens) (P11712 whole entry, looked up): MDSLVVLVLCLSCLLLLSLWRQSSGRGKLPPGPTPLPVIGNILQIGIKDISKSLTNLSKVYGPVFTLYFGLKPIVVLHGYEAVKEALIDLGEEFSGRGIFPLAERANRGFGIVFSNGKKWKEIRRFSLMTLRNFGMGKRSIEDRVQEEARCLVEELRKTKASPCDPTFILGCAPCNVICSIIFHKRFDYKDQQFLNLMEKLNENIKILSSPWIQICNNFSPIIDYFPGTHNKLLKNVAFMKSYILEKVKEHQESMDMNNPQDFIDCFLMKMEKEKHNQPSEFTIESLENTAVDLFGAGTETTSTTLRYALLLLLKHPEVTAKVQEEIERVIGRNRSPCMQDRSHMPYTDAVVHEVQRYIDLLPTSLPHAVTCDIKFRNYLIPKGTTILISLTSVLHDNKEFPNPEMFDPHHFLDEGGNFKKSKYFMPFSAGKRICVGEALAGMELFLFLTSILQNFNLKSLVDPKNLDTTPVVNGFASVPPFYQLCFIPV

The nature of assay [2]: Primary qHTS for inhibitors of nuclear receptor binding SET domain protein 2 (NSD2) in an isogenic RCH-ACV NSD2 p.E1099K mutant (9B) (AID 1645876). Also: nearly all actives have a fitted effect of over 70% in size. Also: potency is read from the fitted curve at half-maximal effect.
Assay [3] in a line: Primary qHTS for inhibitors of nuclear receptor binding SET domain protein 2 (NSD2) in an RCH-ACV wild type WT cells (2C) (AID 1645877). Also: nearly all actives have a fitted effect of over 70% in size. Also: potency is read from the fitted curve at half-maximal effect.
Assay [4] in a line: Confirmatory qHTS to identify inhibitors of SARS-CoV-2 cell entry (AID 1645844; calls by dose curve; also: potency is read from the fitted curve at half-maximal effect; nearly all actives have a fitted effect of over 45% in size). Summed up:
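HEK293-ACE2 cells were pretreated 1 h with compound, then infected with MLV-based pseudoparticles bearing C-terminally truncated Wuhan-Hu-1 spike for 48 h at 37C; luciferase luminescence normalized to spike PP and bald PP wells.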

The nature of assay [5]: Cytotoxicity counterscreen for inhibitors of SARS-CoV-2 cell entry (AID 1645845; calls by dose curve; also: series mostly up to about 57 µM; nearly all actives have a fitted effect of over 50% in size). The procedure, abridged: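 HEK293-ACE2 cells (Expi293F stably expressing human ACE2) seeded overnight, then compound for 1 h plus 48 h at 37C. Viability as ATP content by luminescence; normalized to wells with cells and media-only wells.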
(The purpose of a counterscreen is to sort out artefacts and off-target activity.)

A short description of assay [6]: VSVG counterscreen qHTS to identify inhibitors of SARS-CoV-2 cell entry (AID 1645847; calls by dose curve; also: potency is read from the fitted curve at half-maximal effect; nearly all actives have a fitted effect of over 65% in size). The procedure, abridged:
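HEK293-ACE2 cells (Expi293F stably expressing human ACE2) were pretreated with compound for 1 h at 37 °C, then infected with MLV-based VSV-G pseudotyped particles for 48 h. Luciferase luminescence was normalized to VSV-G PP and bald PP wells.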

In the case of `CCO[C@H]1O[C@@H]2OC3(C)CC[C@H]4[C@H](C)CC[C@@H]([C@H]1C)[C@@]24OO3`, the Potency in assay [1] was 15.5 µM (active); in assay [2], 2.99 µM (active).

As for `COc1cc(N)c(Cl)cc1C(=O)NC1CN2CCC1CC2` (stereo not given), the Potency entry in assay [1] and in assay [2] was “inactive” throughout.

For `ClC1=C(Cl)C2(Cl)C(CBr)CC1(Cl)C2(Cl)Cl` (stereo not given), the Potency entry in assay [1] and in assay [2] was “inactive” throughout.

Regarding `CN1C(=O)[C@@H](NC(=O)c2cc3ccccc3[nH]2)N=C(c2ccccc2)c2ccccc21`, the Potency in assay [1] is 2.75 µM (active). Moreover, the Potency result in assay [2] is “inactive”.

Take `Nc1ccc(N)cc1`: the Potency in assay [1] was 15.5 µM (active). Further, in assay [2], the Potency entry is “inactive”.

Consider `OC(O)C(Cl)(Cl)Cl`, for which the Potency result in assay [1], in assay [2] and in assay [3] was “inactive” throughout.

As to `COc1cc(CC#N)cc(OC)c1OC`, the Potency result in assay [1], in assay [2] and in assay [3] was “inactive” in each case.

For the compound `CN1C[C@@H](NS(=O)(=O)N(C)C)C[C@@H]2c3cccc4c3c(cn4C)C[C@H]21`, the Potency result in assay [1] and in assay [2] was “inactive” throughout.

For `C[N+](C)(C)CCOC(=O)C(O)(c1ccccc1)c1ccccc1`, the Potency result in assay [1] and in assay [2] was “inactive” each time.

`O=c1[nH]c2cc(Cl)ccc2n1C1CCNCC1`: the Potency entry in assay [1], in assay [2] and in assay [3] was “inactive” in each case.

With `CCc1ccc(C2CCNCC2)cc1`, the Potency result in assay [1] and in assay [2] was “inactive” each time.

With `OC(c1ccccc1)(c1ccccc1)C1CCNCC1`, the Potency result in assay [1] and in assay [2] was “inactive” each time.

Take `O=C1NCN(c2ccccc2)C12CCN(CCCOc1ccc(F)cc1)CC2`: the Potency entry in assay [1] is “inactive”. Besides, the Potency in assay [2] is 6.68 µM (active); in assay [3], 7.5 µM (active).

For the compound `CN(C)CCc1c[nH]c2ccc(O)cc12`, the Potency entry in assay [1] and in assay [2] was “inactive” throughout.

In the case of `COc1ccc(OC)c(CC(C)N)c1` (stereo not given), the Potency entry in assay [1], in assay [2] and in assay [3] was “inactive” each time.

For `CCOC(=O)C(c1c(O)c2ccccc2oc1=O)c1c(O)c2ccccc2oc1=O`, in assay [1], the Potency was 3.09 µM (active). The Potency result in assay [2] and in assay [3] was “inactive” in each case.

For `CCCOC(=O)Cc1ccc(OCC(=O)N(CC)CC)c(OC)c1`, the Potency entry in assay [1], in assay [2] and in assay [3] was “inactive” throughout.

Regarding `CCN(CC)C(C)C(=O)c1ccccc1` (stereo not given), the Potency entry in assay [1], in assay [2] and in assay [3] was “inactive” in each case.

Turning to `NC1(c2ccccc2)CCCCC1`, the Potency entry in assay [1] was “inactive”. Further, the figures for the Potency in assay [2] and in assay [3] were 17.1 µM (active) and 24.1 µM (active), respectively.

Regarding `O=C1NC2CCCCN2C12CCN(CCCN1c3ccccc3CCc3ccc(Cl)cc31)CC2` (stereo not given), the Potency in assay [4] is 15.2 µM (active); in assay [6] it was 21.5 µM (active). Further, the Potency entry in assay [5] was “inactive”.
